Test results as given in PubChem BioAssay (NCATS).
Inconclusive results are not listed. Where a call stands in place of a potency, no number is given. Calls of active or inactive are those of the source. The call rests on the fitted dose curve; in most records, active means well fitted curve in the direction sought with a large enough effect; inconclusive means small, poorly fitted or top-dose-only effect, or another doubt; inactive means no such curve, though single readings can be large; an effect the other way counts as inactive or inconclusive.

How the values were obtained:
[1] = molecular target: Aldehyde dehydrogenase, mitochondrial (Homo sapiens) (UniProt P05091); assay: qHTS for Inhibitors of the Aldehyde Dehydrogenase Family (ALDH2) Primary screen (AID 2061308); further: nearly all actives have a fitted effect of over 55% in size
[2] = molecular target: Retinaldehyde dehydrogenase 3 (Homo sapiens) (UniProt P47895); assay: qHTS for Inhibitors of the Aldehyde Dehydrogenase Family (ALDH1A3) Primary screen (AID 2061315)

Cc1cc2c(s1)c1cnn(Cc3cccc(F)c3)c(=O)c1n2C
Potency [1]: inactive | Potency [2]: inactive

N#CN1CCC(NC(=O)c2cccc(C(F)(F)F)c2)CC1
Potency [1]: inactive | Potency [2]: inactive

O=S(=O)(Nc1nc(CN2CCOCC2)nc2sc3c(c12)CCCC3)c1ccc2ccccc2c1
Potency [1]: inactive | Potency [2]: inactive

CCOc1ccc(-c2csc(N3CCC(C(N)=O)CC3)n2)cc1
Potency [1]: inactive | Potency [2]: inactive

O=c1c2ccccc2nc2sc(Nc3cccc(-c4ccncc4)c3)nn12
Potency [1]: inactive | Potency [2]: inactive

Cc1ccc(Cn2ncc3c4sc(C)cc4n(C)c3c2=O)cc1
Potency [1]: inactive | Potency [2]: inactive

COc1ccc(-c2nnc3n2N=C(c2ccc(OC)c(OC)c2)CS3)cc1
Potency [1]: inactive | Potency [2]: inactive

Cc1noc(C)c1-c1ccc2ncnc(NCC3CCCCN3C)c2c1 (configuration not stated)
Potency [1]: inactive | Potency [2]: inactive

CC(=O)Nc1nc(C)c(-c2nc(N3CCCC(O)C3)no2)s1 (configuration not stated)
Potency [1]: inactive | Potency [2]: inactive

COc1cc(/C=C/CO)cc(OC)c1O[C@@H]1O[C@H](CO[C@@H]2O[C@H](CO)[C@@H](O)[C@H](O)[C@H]2O)[C@@H](O)[C@H](O)[C@H]1O
Potency [1]: inactive | Potency [2]: inactive

CC/C=C/CC1=C(CCCCC(CCC(=O)O)OC(C)=O)CCC1=O (configuration not stated)
Potency [1]: inactive | Potency [2]: inactive

CCCn1c(-c2ccc(F)cc2)nc2c(NCCN3CCOCC3)nc(C)nc21
Potency [1]: inactive | Potency [2]: inactive

COc1ccc([S+](=O)([O-])N2CCCN([S+](=O)([O-])c3ccc(OC)c(N)c3)CC2)cc1N
Potency [1]: inactive | Potency [2]: inactive

Cc1ccc(OCCCn2c(CCNC(=O)C3CCCCC3)nc3ccccc32)cc1
Potency [1]: inactive | Potency [2]: inactive

O=C(OCC#CCSc1nnc(-c2ccccc2Cl)o1)c1ccc(F)cc1
Potency [1]: inactive | Potency [2]: inactive

COc1ccc(OC)c(-c2nnc(NC(=O)Nc3ccc4ccccc4c3)s2)c1
Potency [1]: inactive | Potency [2]: inactive

O=C(Cc1ccc(Cl)c(Cl)c1)Nc1ccc([S+](=O)([O-])Nc2ccccn2)cc1
Potency [1]: inactive | Potency [2]: inactive

Cc1cc(NC(=O)Nc2nnc(-c3cccnc3)s2)ccc1F
Potency [1]: inactive | Potency [2]: inactive

O=S(=O)(Nc1ccc(S(=O)(=O)Nc2nccs2)cc1)c1ccc2ccccc2c1
Potency [1]: inactive | Potency [2]: inactive

COc1cc(NS(=O)(=O)c2ccc(C)cc2)c(C(=O)Nc2nc(-c3ccccc3)cs2)cc1OC
Potency [1]: inactive | Potency [2]: inactive

O=S(=O)(c1ccc2c(c1)OCCO2)N1CCN(S(=O)(=O)c2cccc(Cl)c2F)CC1
Potency [1]: inactive | Potency [2]: inactive

COC(=O)c1ccc(O)c2ncc(N(C)C)cc12
Potency [1]: inactive | Potency [2]: inactive

O=C(Nc1nc(-c2ccccc2)cs1)c1ccncc1NS(=O)(=O)c1ccc(-c2ccccc2)cc1
Potency [1]: inactive | Potency [2]: inactive

O=Cc1nc(Nc2cc(F)cc(F)c2)nc(NC2CCCC2)n1
Potency [1]: inactive | Potency [2]: inactive

Cc1cccc(-n2cnc3cc(C(=O)N4CCOCC4)ccc32)c1
Potency [1]: inactive | Potency [2]: inactive

O=C(Nc1ccc(-c2nc3ccccc3[nH]2)cc1)c1ccc2cc[nH]c2c1
Potency [1]: inactive | Potency [2]: inactive

O=C(c1cc2sccc2n1Cc1ccccc1)N(CCc1ccc(O)c(O)c1)Cc1ccccc1
Potency [1]: inactive | Potency [2]: inactive

Fc1cc(Nc2nc(-c3ccncc3)nc3ccccc23)ccc1C(F)(F)F
Potency [1]: inactive | Potency [2]: inactive

CS(=O)(=O)Nc1ccc(-c2nc(NCc3ccc(-c4ccnc(C(F)(F)F)c4)cc3)c3ccccc3n2)cc1
Potency [1]: inactive | Potency [2]: inactive

CCOC(=O)C1CCN(C(=O)C(C)(C)NC(=O)Nc2ccc(Cl)cc2Cl)CC1
Potency [1]: inactive | Potency [2]: inactive

CCCn1c(-c2ccc(F)cc2)nc2c(NCCCN(C)C)nc(C)nc21
Potency [1]: inactive | Potency [2]: inactive

Cc1nc(N2CCOCC2)c2nc(-c3ccccc3)n(CCN3CCCC3)c2n1
Potency [1]: inactive | Potency [2]: inactive

CC(C)C[C@@H]1NC(=O)[C@@H](Cc2ccccc2)NC(=O)C(CCCCCC(=O)C2CO2)NC(=O)[C@@H]2CCCCN2C1=O (some centres not stated)
Potency [1]: inactive | Potency [2]: inactive

COc1ccccc1-c1nc(NCc2ccc(-c3cccnc3)cc2)c2ccccc2n1
Potency [1]: inactive | Potency [2]: inactive

Cc1ccc(S(=O)(=O)Nc2ccccc2C(=O)Nc2ccc(-c3ccccc3)cc2)cc1
Potency [1]: inactive | Potency [2]: inactive

COc1cc(-c2nc(Nc3ccc(F)c(F)c3)c3ccccc3n2)ccn1
Potency [1]: inactive | Potency [2]: inactive

CC(C)c1ccccc1-c1nc(NCc2ccc(-c3cccnc3)cc2)c2sccc2n1
Potency [1]: inactive | Potency [2]: inactive

CSc1ccccc1-c1ccc(Nc2nc(-c3ccncc3)nc3ccccc23)cc1F
Potency [1]: inactive | Potency [2]: inactive

Cc1cccc(S(=O)(=O)Nc2cnccc2C(=O)Nc2nc(-c3ccccc3)cs2)c1
Potency [1]: inactive | Potency [2]: inactive

OC(c1ccccc1)(c1ccccc1)c1cnc2ccccn12
Potency [1]: inactive | Potency [2]: inactive

O=C(Nc1ccc(-c2ccccc2)cc1)[C@H](Cc1ccc(O[S+](=O)([O-])c2cccc3cnccc23)cc1)N[S+](=O)([O-])c1cccc2cnccc12
Potency [1]: inactive | Potency [2]: inactive

Cc1cc(NC(=S)N2CCN(c3cccc(C(F)(F)F)c3)CC2)nc2ccccc12
Potency [1]: inactive | Potency [2]: inactive

CSc1cnc(-c2ccccc2C(C)C)nc1NCc1ccc(-c2cccnc2)cc1
Potency [1]: inactive | Potency [2]: inactive

Cc1cccc(CNc2ncnc3ccc(-c4ccc5c(ccn5C)c4)cc23)c1
Potency [1]: inactive | Potency [2]: inactive

O=C1CCCC2=C1C(c1ccc(F)cc1)N=C(Nc1nc3ccccc3o1)N2 (configuration not stated)
Potency [1]: inactive | Potency [2]: inactive

N#CN1CCC(NS(=O)(=O)c2ccc(F)cc2)C1 (configuration not stated)
Potency [1]: inactive | Potency [2]: inactive

COc1ccc(-c2ccc3ncnc(NCCc4cnc[nH]4)c3c2)cc1OC
Potency [1]: inactive | Potency [2]: inactive

Cc1ccc(NS(=O)(=O)c2cc3c(cc2Cl)NC(=O)C3)cc1C
Potency [1]: inactive | Potency [2]: inactive

Cc1cnc(-c2ccccc2C(C)C)nc1NCc1ccc(-c2cccc(S(N)(=O)=O)c2)cc1
Potency [1]: inactive | Potency [2]: inactive

Cc1noc(C)c1-c1ccc(Nc2nc(-c3ccncc3)nc3ccccc23)cc1F
Potency [1]: inactive | Potency [2]: inactive

CCCn1c(C)nc2c(NCCCCN(CC)CC)nc(C)nc21
Potency [1]: inactive | Potency [2]: inactive

CCc1ccc2oc(=O)cc(CN3CCN(c4ccccc4F)CC3)c2c1
Potency [1]: inactive | Potency [2]: inactive

Cc1ccc(-c2cc(C(=O)NCc3ccccc3)c3ccccc3n2)cc1C
Potency [1]: inactive | Potency [2]: inactive

Cc1cc2c(s1)c1cnn(Cc3cc(C(F)(F)F)cc(Cl)c3F)c(=O)c1n2C
Potency [1]: inactive | Potency [2]: inactive

O=S(=O)(NC1CCC(CNS(=O)(=O)c2c(F)cccc2F)CC1)c1ccc2c(c1)OCCO2 (configuration not stated)
Potency [1]: inactive | Potency [2]: inactive

COc1cccc(C2c3c(ncn(-c4ccncc4)c3=N)Oc3ccc4ccccc4c32)c1 (configuration not stated)
Potency [1]: inactive | Potency [2]: inactive

O=C(N[C@H]1CCN(C(=O)c2cc(C(F)(F)F)cc(C(F)(F)F)c2)[C@H](Cc2ccc(Cl)cc2)C1)c1ccnc2ccccc12
Potency [1]: inactive | Potency [2]: inactive

Cn1c(=O)c2c(nc(CN3CCN(C(=O)C4CC4)CC3)n2Cc2ccccc2Cl)n(C)c1=O
Potency [1]: inactive | Potency [2]: inactive

Cc1cnc(NC(=O)c2cc(S(=O)(=O)N(C)C)ccc2N2CCCC2)s1
Potency [1]: inactive | Potency [2]: inactive

Cn1c2cc(Br)sc2c2cnn(Cc3c(F)cccc3F)c(=O)c21
Potency [1]: inactive | Potency [2]: inactive

COc1ccc(C2Nc3ccccc3C(=O)N2Cc2ccco2)cc1COc1c(C)cccc1C (configuration not stated)
Potency [1]: inactive | Potency [2]: inactive

O=C1CCCC2=C1C1(CCCC1)N=C(Nc1nc3ccccc3o1)N2
Potency [1]: inactive | Potency [2]: inactive

COc1cc(O)c(C(CC(=O)N2CCCC(C)C2)c2ccc(C)cc2)c(OC)c1 (configuration not stated)
Potency [1]: inactive | Potency [2]: inactive

COc1cccc(CNc2ccc(S(=O)(=O)Nc3nccs3)cc2)c1
Potency [1]: inactive | Potency [2]: inactive

Cc1cc(NS(=O)(=O)c2ccc3c(c2)CCC(=O)N3)ccc1Cl
Potency [1]: inactive | Potency [2]: inactive

CCOC(=O)c1ccc(-c2ccc3ncnc(NCc4ncc[nH]4)c3c2)o1
Potency [1]: inactive | Potency [2]: inactive

COc1ccc(C[C@H](N)C(=O)N[C@@H]2[C@H](O)[C@H](n3cnc4c(N(C)C)ncnc43)O[C@@H]2CO)cc1
Potency [1]: inactive | Potency [2]: inactive

CNc1oc(-c2cccc3c2OC(F)(F)O3)nc1C#N
Potency [1]: inactive | Potency [2]: inactive

O=C(Nc1ccc(-c2ccncc2)nc1)c1cccs1
Potency [1]: inactive | Potency [2]: inactive

Cc1cnc(-c2ccccc2C(C)C)nc1NCc1ccc(C#N)cc1
Potency [1]: inactive | Potency [2]: inactive

COc1ccc(C2Nc3ccccc3C(=O)N2Cc2ccccc2)cc1COc1c(C)cc(NC(C)=O)cc1C (configuration not stated)
Potency [1]: inactive | Potency [2]: inactive

Cc1ccc(NS(=O)(=O)c2cc3c(cc2Cl)CCC(=O)N3)cc1C
Potency [1]: inactive | Potency [2]: inactive

CCCn1c(C)nc2c(NCCCCN3CCCC3)nc(C)nc21
Potency [1]: inactive | Potency [2]: inactive

C[C@@H]1[C@H]2[C@H](O[C@@H]3O[C@H](CO)[C@@H](O)[C@H](O)[C@H]3O)OC=C(C(=O)O)[C@H]2C[C@@H]1O
Potency [1]: inactive | Potency [2]: inactive

C[C@@H]1CC[C@]2(C(=O)O[C@@H]3O[C@H](CO)[C@@H](O)[C@H](O)[C@H]3O)CC[C@]3(C)C(=CCC4[C@@]5(C)C[C@@H](O)[C@H](O)[C@](C)(C(=O)O)C5CC[C@]43C)[C@@H]2[C@]1(C)O (some centres not stated)
Potency [1]: inactive | Potency [2]: inactive

CCCn1c(C)nc2c(NCCN(C(C)C)C(C)C)nc(C)nc21
Potency [1]: inactive | Potency [2]: inactive

CN(Cc1cncn1C)c1ncnc2ccc(-c3ccc4c(c3)OCO4)cc12
Potency [1]: inactive | Potency [2]: inactive

Cc1cc(C)nc(NC(=S)N2CCN(c3ccc(Cl)cc3S(C)(=O)=O)CC2)c1
Potency [1]: inactive | Potency [2]: inactive

CC1CCC2(C(=O)OC3OC(COC4OC(CO)C(O)C(O)C4O)C(O)C(O)C3O)CCC3(C)C(=CCC4C5(C)CCC(O)C(C)(C(=O)O)C5CCC43C)C2C1(C)O (configuration not stated)
Potency [1]: inactive | Potency [2]: inactive

O=C(OCC#CCSc1nnc(-c2ccccc2F)o1)c1ccc(F)cc1
Potency [1]: inactive | Potency [2]: inactive

O=C(Nc1ccc(Cl)c(Cl)c1)Nc1nnc(-c2cccnc2)s1
Potency [1]: inactive | Potency [2]: inactive
